Laboratory results from PubChem BioAssay (NCI).
The panel holds about 83,000 compounds, 20% with a hit somewhere; the sample as a whole holds those more often.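 A percent growth of 40 corresponds to 60% growth inhibition; 0 means no net growth; -100 means all cells died. Active threshold: below 10.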 Values without a mark were called inactive. Calls of active or inactive are those of the source. *1 amine or outer side, *2 acyl side, *3 side chain or, on linkers, in order; H or OH if unused. Where a SMILES comes first, the peptide text is derived from it. Bridges are numbered along the chain shown (N, C = ends). Roman numbers before positions name the chains, in order. [ ]: non-standard residue; d: D form. ξ: configuration not given here. Actinocin(1to9) = Cc1c2oc3c(C)ccc(C(=O)[*:2])c3nc-2c(C(=O)[*:1])c(N)c1=O; NMeV = CN[CH](C(=O)O)C(C)C; ξD = NC(CC(=O)O)C(=O)O; Sar = CNCC(=O)O

These compounds were tested on A549/ATCC NSCLC (assay: NCI-60 one-dose screen, 48 h (100 = growth as untreated, 0 = no growth, -100 = all killed)). Settings: 10 µM unless noted.
Experimental: Growth inhibition of the A549/ATCC human Non-Small Cell Lung tumor cell line is measured as a screen for anti-cancer activity. Cells are grown in 96 well plates and exposed to the test compound for 48 hours. Compounds are tested at a single concentration, which is 10^-5 M for most compounds. The reported endpoint is percent growth (GI% or GIPRCNT), where numbers from 0 - 100% represent growth inhibition, and numbers from -100% - 0 represent cell death. For example, a value of 40 represents 60% growth inhibition. A value of 0 means no net growth occurred over the course of the experiment. A value of -40 indicates 40% of cells at the beginning of the experiment died by the end of the experiment. A value of -100 means all cells are dead at the end of the experiment.
NCI-60 Human Tumor Cell Lines Screen was performed using the standard one-dose NCI protocol, which is described in more detail at https://dtp.cancer.gov/discovery_development/nci-60/default.htm.
Compounds with GIPRCNT values below 10 were considered active. Activity score was based on GIPRCNT using the following formula: […]
Score is 0 for GIPRCNT values of 100 or above, 50 for GIPRCNT values of 0, and 100 for GIPRCNT values of -100.

SMILES	growth
C/C(=N\NC(=S)N1CC2CCC(CC2)C1)c1ccccn1	5.42% (active)
CCC(C)C(N)C(=O)NC(CC(N)=O)C(=O)NC(CC(C)C)C(=O)NC(CCCCN)C(=O)NC(C)C(=O)NC(CC(C)C)C(=O)NC(C)C(=O)NC(C)C(=O)NC(CC(C)C)C(=O)NC(C)C(=O)NC(CCCCN)C(=O)NC(CCCCN)C(=O)NC(C(=O)NC(CC(C)C)C(N)=O)C(C)CC (stereo not given)	90.3%
COc1cc(-c2ccc(-[n+]3nc(-c4ccc([N+](=O)[O-])cc4)nn3-c3ccc([N+](=O)[O-])cc3)c(OC)c2)ccc1-[n+]1nc(-c2ccc([N+](=O)[O-])cc2)nn1-c1ccc([N+](=O)[O-])cc1	11.8%
CC1CC(C)(C)OB(OC(C)CC(C)(C)OB2OC(C)CC(C)(C)O2)O1 (stereo not given)	93.8%
CCCCCCCCc1cc(Cl)c(O)c(Cl)c1	98.5%
CCCCCCCCCCCCSC(=N)N	40.9%
CCN(CC)CCNc1ccc([N+](=O)[O-])c2sc3ccccc3c(=O)c12	7.92% (active)
COc1cc(/C=C/c2ccnc3ccccc23)cc(OC)c1OC	37%
C[n+]1ccccc1C[n+]1ccccc1	107%
O=C1c2ccccc2C(=O)c2c(O)c(Cl)cc(O)c21	108%
CN(C)c1ccc2cc3c(cc2c1)Oc1ccccc1N3.[Cl][Zn][Cl]	91.8%
CCCCCCCCC(=O)OCCCC(CCC(CCC1CCCO1)OC(=O)CCCCCCCC)OC(=O)CCCCCCCC (stereo not given)	104%
CN(C)CC(C)(CN(C)C)C(=O)/C=C/c1c(Cl)cccc1Cl	80.6%
COc1cc([C@@H]2c3cc4c(cc3[C@H](OC3OC5COC(c6ccccc6)OC5C(O)C3O)[C@H]3COC(=O)[C@H]23)OCO4)cc(OC)c1OC (stereo not given in full)	64.8%
CCOC(=O)/C(=C\c1ccc2ccccc2c1)P(=O)(OCC)OCC	55.8%
Cc1cc(C(=O)c2ccc(Cl)cc2)ccc1O	91.8%
CC(=O)c1c(O)c(C)c(O)c2c1OC1=CC(=O)C(C(C)=O)C(=O)C12C (stereo not given)	96%
CCN(CC)CC(O)c1cc(-c2ccc(Cl)cc2)nc2cc(Cl)ccc12 (stereo not given)	14.6%
O=C(C[P+](c1ccccc1)(c1ccccc1)c1ccccc1)c1ccccc1	90.1%
COC(=O)c1ccc(=O)c2nc3/c(=C/O)c(O)cc(=O)c3[nH]c12	27.7%

SMILES	growth
NCC(=O)NC(CC(=O)O)C(=O)O (stereo not given) (H-Gly-[ξD]-OH)	103%
CC(C)(C)c1ccc(O)c(-c2ccccc2)c1	109%
O=C(CBr)c1ccc(OC(=O)c2ccccc2)cc1	100%
CCc1cnc2ccccc2c1/C=C/c1ccc(N(C)C)cc1	33%
CCOC(=O)c1cc(CC)sc1NC(=O)CC(C)=O	78%
CCCCCCCCCCCCCCCCSC(=NCC)NCC	-19.9% (active)
CC1(C)CCCC2=C1C(=O)N(SC(Cl)(Cl)Cl)C2=O	92.6%
Cc1cc(I)nc2ccccc12	111%
OC(c1cc2ccc(C(F)(F)F)cc2c2cc(C(F)(F)F)ccc12)C1CCCCN1 (stereo not given)	-97% (active)
CCC(C)C1NC(=O)C(NC(=O)c2c3nc4c(C(=O)NC5C(=O)NC(C(C)CC)C(=O)N6CCCC6C(=O)N(C)CC(=O)N(C)C(C(C)C)C(=O)OC5C)ccc(C)c4oc-3c(C)c(=O)c2N)C(C)OC(=O)C(C(C)C)N(C)C(=O)CN(C)C(=O)C2CCCN2C1=O (stereo not given) (I: TIP[Sar][NMeV] / II: TIP[Sar][NMeV]; ester I:1-I:C, II:1-II:C; linker I:N-II:N via Actinocin(1to9); configuration not given here)	-15.2% (active)
CCOC(=O)C1=NN(c2ccccc2)C(=O)/C1=C\N1C(=O)/C(=C/c2cccc(O)c2)SC1=S	79.3%
CN(C)CCN(C)CC(C)(C)C(=O)/C=C/c1ccc(Cl)c(Cl)c1	-82% [100 µM] (active)
O=C(c1ccccc1)c1cc2ccccc2oc1=O	95.9%
Clc1ccc(Cc2nc3ccccc3s2)cc1	96.4%
O=C1C=CC(=O)N1c1ccc(O)cc1	103%
CC(O)C(O)C(O)C(O)C(O)C(=O)NNc1ccccc1 (stereo not given)	90.9%
CCc1oc2ccccc2c1C(=O)c1cc(Br)c(O)c(Br)c1	66.5%
CCCCCCCCCCCCCCCC[N+]1(C)CCCC1c1cccnc1 (stereo not given)	41.8%
O=C1/C(=C/c2ccccn2)CCc2ccccc21	99.3%
CCOC(=O)NC(/C=C/c1ccccc1)NC(=O)OCC	95.7%
